Source: PubChem
tim23-1 inh: tim23-1 yeast growth inhibition; S. cerevisiae tim23-1 growth, BacTiter-Glo luminescence, 24 h; inhibition, % at 20 µM; 330,000 compounds, 1.3% hits; AID 463212;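 active means growth inhibition of the mutant yeast at or above 50%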;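 further: temperature-sensitive mutant grown at 25 °C; plate controls were DMSO-treated mutant yeast for no effect and medium wells lacking yeast for full effect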
TIM10 inh: inhibits growth of TIM10 yeast strain; S. cerevisiae TIM10 strain growth, BacTiter-Glo luminescence, 24 h; inhibition, % at 10 µM; AID 463195; 330,000 compounds, 1.4% hits;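 active means inhibition of 40% or more at the single tested concentration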;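 further: wild-type TIM10 isogenic control strain grown at permissive 25 °C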
tim10-1 inh: growth inhibitors of tim10-1 mutant yeast; S. cerevisiae tim10-1 ts strain growth, BacTiter-Glo, 24 h; inhibition, % at 20 µM; 330,000 compounds, 2.2% hits; AID 463190;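 active means inhibition of at least 40%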;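 further: mutant grown at 25 °C; 0% = DMSO wells with yeast and 100% = wells holding no yeast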
CR mimetic SO: yeast age-related superoxide inhibition as caloric restriction mimetic; S. cerevisiae aged cells, superoxide DHE fluorescence; stronger effect = lower value; superoxide response (% of plate mean), % at 10 µM; 330,000 compounds, 0.18% hits; AID 2690;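 active means superoxide response under a set limit, about three screen SD below normal, cut at about 65% in these data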;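 further: yeast aged for seven days with compound at 30 °C before DHE staining; 100% = average MFI of all compound-treated wells on the plate with controls excluded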
NLRP3 yeast inh: inhibitors of NALP3 inflammasome in yeast. inhibition, % at 10 µM. 330,000 compounds, 0.39% hits. Yeast reconstituted NLRP3/ASC/caspase-1, beta-gal luminescence, 24 h;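 active means inhibition of 50% or more; inactive means inhibition below 50%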;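 further: plate controls were induced DMSO wells for no effect and uninduced yeast grown without galactose for full effect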
tim10-1 conf: confirmation of tim10-1 mutant yeast growth inhibitors. 7,400 compounds, 56% hits. S. cerevisiae tim10-1 ts strain growth, BacTiter-Glo, 24 h. AID 463213. inhibition, % at 20 µM. shares compounds with tim10-1 inh;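 active means inhibition of yeast growth at or above a set limit in either of two repeat tests at 20 µM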;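 further: tim10-1 mutant grown at permissive 25 °C to find synthetic lethal compounds; 0% = DMSO yeast wells and 100% = medium wells without yeast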
Active calls of the source: *. Compounds with a hit are over-represented: about 3.8% of the library has one in this group of screens.

How did CCc1cccc(NC(=O)C2CCCN(c3ncnc4c3nc3n4CCCCC3)C2)c1 (configuration not stated) do in these assays?
tim23-1 inh: 13.4; TIM10 inh: 6.3; tim10-1 inh: 40.4*; CR mimetic SO: 94.8; NLRP3 yeast inh: 23.7; tim10-1 conf: 12.8

How did COc1ccc(CCn2c(-c3ccco3)nc3nc4ccccc4nc32)cc1 do in these assays?
tim23-1 inh: 18.3; TIM10 inh: 28.4; tim10-1 inh: 41.2*; CR mimetic SO: 113.5; NLRP3 yeast inh: 8.7; tim10-1 conf: 11.8

What do the screens show for `Cc1ccc(-c2cc(NC(=O)c3ccccc3[N+](=O)[O-])n[nH]2)cc1`?
tim23-1 inh: 7.3; TIM10 inh: 9.8; tim10-1 inh: 4.4; CR mimetic SO: 106.4; NLRP3 yeast inh: 17.7

Results for CCOc1ccc(NC(=O)c2cccc3c2C(=O)N(Cc2cccnc2)C3)cc1 ?
tim23-1 inh: 24.9; TIM10 inh: 33.5; tim10-1 inh: 42.5*; CR mimetic SO: 104.8; NLRP3 yeast inh: 25.3; tim10-1 conf: 34.7*

What do the screens show for `CC(=O)Nc1ccc(Nc2nc(-c3ccccc3)nc3ccccc23)cc1`?
tim23-1 inh: 23.3; TIM10 inh: 34.5; tim10-1 inh: 48.4*; CR mimetic SO: 98.2; NLRP3 yeast inh: 15.2; tim10-1 conf: 34.5*

Results for Cc1cc(N2C3CCC2CC(O)(c2ccc(F)cc2)C3)nc(-c2ccccc2)n1 (configuration not stated) ?
tim23-1 inh: 45.6; TIM10 inh: 39.7; tim10-1 inh: 47.8*; CR mimetic SO: 96.2; NLRP3 yeast inh: 7.5; tim10-1 conf: 36.9*

What do the screens show for `O=C(/C=C\c1ccccc1)NCC(=O)N/N=C/c1ccc(O)cc1O`?
tim23-1 inh: 0.0; TIM10 inh: 6.3; tim10-1 inh: 3.1; CR mimetic SO: 110.3; NLRP3 yeast inh: 13.9

How did Cn1cc(C(CO)Cc2ccccc2)c2ccccc21 (configuration not stated) do in these assays?
tim23-1 inh: 21.7; TIM10 inh: -3.5; tim10-1 inh: 1.8; CR mimetic SO: 97.6; NLRP3 yeast inh: 30.2

How did Cc1ccc(S(=O)(=O)N2CCOCC2)cc1NC(=O)C(c1ccc(Cl)cc1)C(C)C (configuration not stated) do in these assays?
tim23-1 inh: 9.9; TIM10 inh: 1.2; tim10-1 inh: 7.6; CR mimetic SO: 110.9; NLRP3 yeast inh: 4.8

What do the screens show for `O=C(Nc1cc(Cl)ccc1F)c1ccc(-n2cncn2)c([N+](=O)[O-])c1`?
tim23-1 inh: 6.7; TIM10 inh: -4.2; tim10-1 inh: 0.5; CR mimetic SO: 106.4; NLRP3 yeast inh: 26.2

How did COc1ccc(NC(=O)CSCC(=O)Nc2nnc(C)s2)cc1 do in these assays?
tim23-1 inh: 12.6; TIM10 inh: 0.4; tim10-1 inh: 0.1; CR mimetic SO: 98.5; NLRP3 yeast inh: -0.9

What do the screens show for `CC(C(=O)NCCc1ccc(F)cc1)N1CCN(Cc2ccccc2)CC1` (configuration not stated)?
tim23-1 inh: 13.0; TIM10 inh: 2.8; tim10-1 inh: 7.9; CR mimetic SO: 105.5; NLRP3 yeast inh: 8.4

How did CCOC(=O)Nc1nc(-c2ccc(Cl)cc2Cl)cs1 do in these assays?
tim23-1 inh: 41.2; TIM10 inh: 36.3; tim10-1 inh: 40.4*; CR mimetic SO: 100.4; NLRP3 yeast inh: 25.3; tim10-1 conf: 17.2

What do the screens show for `O=C(Nc1nnc(CCS(=O)(=O)c2ccc3ccccc3c2)s1)c1ccc([N+](=O)[O-])cc1`?
tim23-1 inh: -3.3; TIM10 inh: 0.6; tim10-1 inh: 8.2; CR mimetic SO: 107.0; NLRP3 yeast inh: 12.8

How did COc1ccc(-n2cnnc2SCC(=O)c2cc(C)n(Cc3cccs3)c2C)cc1 do in these assays?
tim23-1 inh: 20.6; TIM10 inh: 25.4; tim10-1 inh: 44.2*; CR mimetic SO: 92.2; NLRP3 yeast inh: 6.0; tim10-1 conf: 23.2

What do the screens show for `CCc1cc(=O)oc2cc(C)c(CN3CCCC3)c(O)c12`?
tim23-1 inh: -4.9; TIM10 inh: -0.6; tim10-1 inh: 6.4; CR mimetic SO: 101.8; NLRP3 yeast inh: 2.2

What do the screens show for `CCOC(=O)C1CCN(C(c2cccnc2)c2c(NC(=O)c3ccco3)sc(C)c2C)CC1` (configuration not stated)?
tim23-1 inh: 2.2; TIM10 inh: -6.4; tim10-1 inh: 6.3; CR mimetic SO: 111.8; NLRP3 yeast inh: 13.0

How did CC(=O)Oc1ccc(-c2nc(-c3cccnc3)no2)cc1 do in these assays?
tim23-1 inh: 41.8; TIM10 inh: 33.0; tim10-1 inh: 43.1*; CR mimetic SO: 91.3; NLRP3 yeast inh: 34.0; tim10-1 conf: 49.0*

What do the screens show for `CCN(Cc1ccccc1)S(=O)(=O)c1ccc(C(=O)N(CCCN(C)C)c2nc3cc4c(cc3s2)OCCO4)cc1`?
tim23-1 inh: 8.0; TIM10 inh: -60.8; tim10-1 inh: 46.2*; CR mimetic SO: 116.8; NLRP3 yeast inh: 22.9; tim10-1 conf: 4.2

How did Cc1ccc(-c2n[nH]c(Cc3ccccc3)n2)cc1 do in these assays?
tim23-1 inh: 7.4; TIM10 inh: -10.9; tim10-1 inh: -31.1; CR mimetic SO: 108.6; NLRP3 yeast inh: 25.5

How did COc1ccc(-c2nc3ccccc3c(=O)n2CCOc2c(C)cccc2C)cc1 do in these assays?
tim23-1 inh: 6.1; TIM10 inh: 9.5; tim10-1 inh: 8.8; CR mimetic SO: 84.9; NLRP3 yeast inh: -10.3

How did Cc1ccc(-n2c(C)cc(C(=O)Cn3nc(C(=O)O)c4ccccc4c3=O)c2C)cc1 do in these assays?
tim23-1 inh: 26.0; TIM10 inh: 16.5; tim10-1 inh: 42.0*; CR mimetic SO: 117.4; NLRP3 yeast inh: 8.8; tim10-1 conf: 15.0

What do the screens show for `O=C1CCc2cc(NS(=O)(=O)c3ccc([N+](=O)[O-])cc3)cc3c2N1CCC3`?
tim23-1 inh: -20.6; TIM10 inh: 10.3; tim10-1 inh: 5.6; CR mimetic SO: 109.2; NLRP3 yeast inh: 17.4

How did N#Cc1c(C(F)(F)F)cc(-c2ccccc2Cl)[nH]c1=O do in these assays?
tim23-1 inh: 17.6; TIM10 inh: 1.3; tim10-1 inh: 12.5; CR mimetic SO: 105.7; NLRP3 yeast inh: 6.7

Results for CCOC(=O)/C=C/C(=O)Nc1cccc([N+](=O)[O-])c1 ?
tim23-1 inh: 38.0; TIM10 inh: 36.5; tim10-1 inh: 56.4*; CR mimetic SO: 107.6; NLRP3 yeast inh: 1.7; tim10-1 conf: 71.2*

What do the screens show for `CC(C)(C)c1csc(NC(=O)c2c(F)c(F)c(F)c(F)c2F)n1`?
tim23-1 inh: 43.1; TIM10 inh: 16.4; tim10-1 inh: 40.7*; CR mimetic SO: 102.9; NLRP3 yeast inh: 20.9; tim10-1 conf: 23.5

What do the screens show for `COc1cc(NC(=S)N2CCN(S(=O)(=O)c3ccc(C)cc3)CC2)cc(OC)c1`?
tim23-1 inh: 19.1; TIM10 inh: 6.5; tim10-1 inh: 8.3; CR mimetic SO: 103.7; NLRP3 yeast inh: 1.7

What do the screens show for `O=C(NC(=S)Nc1ccccc1N1CCCC1)c1ccco1`?
tim23-1 inh: 41.0; TIM10 inh: 34.9; tim10-1 inh: 35.5; CR mimetic SO: 101.1; NLRP3 yeast inh: -48.8

Results for CCCN(CCC)CCNC(=O)CN1C(=O)COc2ccc(S(=O)(=O)N3CCOCC3)cc21 ?
tim23-1 inh: 9.3; TIM10 inh: 0.6; tim10-1 inh: -6.9; CR mimetic SO: 105.4; NLRP3 yeast inh: 11.9
